According to PubChem BioAssay (NCATS):
Several values for one entry are separate records, joined by “and”; a condition that tells them apart may be missing. Identical values can stand only once. Records with an inconclusive call do not appear. Some compounds were tested as several samples or in several runs, with calls that do not always agree. Activity calls are given as the source filed them. Unless noted, calls come from the whole dose curve; as a rule, active = well fitted curve in either direction with a large enough effect (not every such curve was filed as active); inconclusive = small, poorly fitted or top-dose-only effect, or another doubt; inactive = flat fitted curve, though single readings scatter.

Legend:
[1] = biological target: Lysosomal acid glucosylceramidase (Homo sapiens) (UniProt P04062); test: Glucocerebrosidase-p2 (AID 348; in the data active = potency below about 10 µM; note: potency is the fitted concentration of half-maximal effect); conditions: purified GBA, blue fluorogenic substrate, 40 min
Summary of the method: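 Compounds titrated from 0.6 nM upwards against 0.2 nM enzyme in pH 5.9 citric acid/KH2PO4, taurocholate, tween-20; blue fluorogenic substrate 80 uM, 40 min room temperature, stopped and read Ex 365/Em 440 for AC50.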

[2] = AP1 Signaling Pathway (AID 357); conditions: ME-180 AP-1-bla reporter, EGF-induced, beta-lactamase ratio, 5 h; at 7.69 µM (top of the series) unless noted; note: % is set by controls: 0 for no effect and ±100 for the full control effect
Summary of the method: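 ME-180 cells with beta-lactamase reporter under AP-1 response element, stimulated with EC50 EGF; compounds tested in titration series, 5 h at 37 °C. CCF4 substrate added 2.5 h at room temperature; 460/530 nm emission ratio gave %activity and AC50.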

[3] = NFAT Signaling Pathway (AID 444); conditions: Jurkat NFAT-bla M1, carbachol, beta-lactamase ratio, 5 h;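 note: carbachol stimulus at about its EC50 of 1 µM final; % is set by controls: 0 for no effect and ±100 for the full control effect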
Summary of the method: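 Jurkat cells with NFAT-driven β-lactamase reporter and co-expressed M1 receptor, stimulated with carbachol (final 1 uM, ~EC50), compound titration, 5 h at 37 °C. CCF4 loaded 1 h at RT; 460/530 nm ratio gave %activity and AC50.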

[4] = Stat Signaling Pathway (AID 446); conditions: ME-180 SIE beta-lactamase reporter, IL-6 stimulated, 5 h;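 note: ME-180 cervical cancer cells given 40 pM IL-6 alongside compound; SIE-controlled beta-lactamase reporter measured as 460/530 nm FRET emission ratio; % is set by controls: 0 for no effect and ±100 for the full control effect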
Summary of the method: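 Reporter line: ME-180 cervical carcinoma, SIE-beta-lactamase. Treatment: compound with 40 pM IL-6, 5 hrs, 37 C, in low-serum OPTI-MEM with 10 mM HEPES pH 7.3. Detection: 460/530 nm fluorescence.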

[5] = biological target: Glucocorticoid receptor (Homo sapiens) (UniProt P04150); test: GR-EFC Redistribution (AID 451; calls by dose curve; note: potency is the fitted concentration of half-maximal effect); conditions: CHO-K1 GR-EFC translocation, beta-gal luminescence, 2 h
Summary of the method: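 CHO-K1 cells expressing nuclear EA and GR-ED fragments of b-gal; compounds titrated up to 46 uM final, 2 h at 37 C. GR nuclear translocation read as complemented b-gal luminescence after 1 h RT detection.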

[6] = biological target: Mitogen-activated protein kinase 10 (Mus musculus) (UniProt Q61831); test: JNK3 AlphaScreen Assay (AID 530); conditions: JNK3 lysate, c-Jun phosphorylation; series mostly up to 57.1 µM;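 note: kinase came from lysate of stimulated human HepG2 cells; signal reports phosphorylation of biotinylated GST-cJun 1-79 at Ser73 with 10 µM ATP; % is set by controls: 0 for no effect and ±100 for the full control effect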
Summary of the method: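 qHTS format: compounds tested as titrations against IL-1beta/TNF-alpha-activated HepG2 lysate JNK3 with biotin-GST-cJun substrate and 10 uM ATP at room temperature. Loss of anti-phospho-cJun AlphaScreen signal indicates inhibition.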

[7] = biological target: Cytochrome P450 3A4 (Homo sapiens) (UniProt P08684); test: qHTS Assay for Activators of Cytochrome P450 3A4 (AID 885; active = well fitted curve in the direction sought with a large enough effect; an effect the other way counts as inactive or inconclusive; note: nearly all actives have a fitted effect of over 65% in size); conditions: recombinant CYP3A4, Luciferin-PPXE luminescence, 60 min; series mostly up to 57.1 µM
Summary of the method: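 Signal was normalized against complete inhibition by 57 uM ketoconazole. The reaction used 20nM CYP3A4 with 25uM Luciferin-PPXE, 10-min compound preincubation and a 60-min NADPH-supported step at RT.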

[8] = qHTS Assay for Identification of Small Molecule Agonists for Hypoxia Response Element Signaling Pathway (AID 914; active = well fitted activation curve with a large enough effect in the signal ratio, with a control signal flat, not every such curve was filed as active; the % refers to the signal ratio; note: % of control where 0% means no effect); conditions: ME-180 (cervical carcinoma) HRE-bla reporter, beta-lactamase ratio, CoCl2, 17 h; activation: stronger effect = higher value
Summary of the method: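 qHTS titration; ME-180 HRE-bla cells; EC50 CoCl2 co-treatment, 17 h at 37 degrees Celsius; CCF4 dye, ex 405nm, em 460nm and 530nm; %Activity from ratio; AC50.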

[9] = qHTS Assay for Lipid Storage Modulators (AID 1519; calls by dose curve); conditions: Drosophila S3 cells, BODIPY lipid droplet/cell ratio, laser cytometry, cells loaded with oleic acid
Summary of the method: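 Cells seeded at 5,000 per well were treated with compounds over a concentration series and loaded with oleic acid (400 uM, as added). Lipid droplet fluorescence (488 nm excitation, 500-530 nm channel) was read by laser-scanning cytometry and normalized to 20 uM Triacsin C.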

[10] = biological target: 3',5'-cyclic-AMP phosphodiesterase 4B (Homo sapiens) (UniProt Q07343); test: qHTS Assay for Inhibitors of PDE-IV (AID 607; active = well fitted activation curve with a large enough effect in the main read-out, with a control signal flat, not every such curve was filed as active; note: % of control where 0% means no effect); conditions: HEK293 ACTOne CNG channel cells, membrane potential fluorescence; series mostly up to 22.9 µM
Summary of the method: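 Cell-based read-out of cAMP via a modified cyclic nucleotide-gated channel and membrane potential dye (535/590 nm) in HEK293 cells expressing PDE4 endogenously. Compounds tested up to 22.9 uM final; 100 uM RO 20-1724 reference.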

[11] = biological target: Glucocorticoid receptor (Homo sapiens) (UniProt P04150); test: GR-GFP Redistribution (AID 450;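 active = compounds whose dose series gives a full or clear partial fitted curve of increased nuclear translocation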; note: potency is the fitted concentration of half-maximal effect); conditions: U2OS GR-GFP nuclear translocation, laser cytometry, 2 h
[12] = Confirmation and Secondary Assay for Modulators of Hemoglobin Beta Chain Splicing at IVS2 654 locus (AID 910; active = well fitted curve in the direction sought with a large enough effect; an effect the other way counts as inactive or inconclusive;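 note: HeLa cells stably carrying EGFP split by mutant beta-globin IVS2-654 intron; % of control where 0% means no effect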); conditions: HeLa EGFP-654 splicing reporter, GFP fluorescence, 48 h; series mostly up to 38.3 µM
Summary of the method: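 HeLa cells stably expressing EGFP interrupted by β-globin IVS2-654 intron, seeded overnight in Opti-MEM/2% FCS, then treated 2 days at 37 °C. Restored splicing read as total peak GFP intensity per well by laser scanning cytometry (488 nm excitation, 500–520 nm emission); 500 nM antisense PNA as control.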

[13] = Confirmation and Secondary Assay for Modulators of Hemoglobin Beta Chain Splicing at IVS2 705 locus (AID 930; active = well fitted curve in the direction sought with a large enough effect; an effect the other way counts as inactive or inconclusive;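 note: HeLa cells stably expressing the EGFP-705 splicing reporter; GFP fluorescence per well restored by corrected splicing of the IVS2-705 intron in EGFP; % of control where 0% means no effect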); conditions: HeLa EGFP-705 splicing reporter, GFP fluorescence, 48 h; series mostly up to 38.3 µM
Summary of the method: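 Secondary splice-site specificity test uses HeLa expressing CMV-driven EGFP interrupted by IVS2-705; cells were treated 2 days at 37C with 500 nM antisense PNA as positive control.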

[14] = biological target: Cytochrome P450 1A2 (Homo sapiens) (UniProt P05177); test: p450-cyp1a2 (AID 410; calls by dose curve; note: potency is the fitted concentration of half-maximal effect;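 for activity change, negative = inhibition: -100% = full effect of reference inhibitor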); conditions: recombinant CYP1A2, luciferin-ME demethylation, luminescence; series mostly up to 57 µM
Summary of the method: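 Human CYP1A2 (20nM) demethylated Luciferin-ME at its Km (100uM) in 100mM KPO4. After 10 min compound preincubation, NADPH regeneration ran the reaction 60 min at room temperature. Luciferin was read by luminescence, normalized to 57 uM furafylline.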

[15] = biological target: Cytochrome P450 2D6 (Homo sapiens) (UniProt P10635); test: qHTS Assay for Inhibitors and Substrates of Cytochrome P450 2D6 (AID 891; active = well fitted curve in the direction sought with a large enough effect; an effect the other way counts as inactive or inconclusive; note: potency is the fitted concentration of half-maximal effect; nearly all actives have a fitted effect of over 60% in size); conditions: recombinant CYP2D6, luciferin-ME EGE luminescence; series mostly up to 57.1 µM
Summary of the method: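 Human CYP2D6 (5 nM) with 30 uM Luciferin-ME EGE (at Km) in 100 mM KPO4, compound preincubated 10 min, then NADPH regeneration system for 60 min at room temperature. Luciferin read by luminescence; normalized to 1.43 uM quinidine.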

[16] = biological target: Cytochrome P450 2C19 (Homo sapiens) (UniProt P33261); test: qHTS Assay for Inhibitors and Substrates of Cytochrome P450 2C19 (AID 899; active = well fitted curve in the direction sought with a large enough effect; an effect the other way counts as inactive or inconclusive; note: potency is the fitted concentration of half-maximal effect; nearly all actives have a fitted effect of over 60% in size); conditions: recombinant CYP2C19, luciferin-H EGE luminescence; series mostly up to 57.1 µM
Summary of the method: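 5 nM human CYP2C19 with 10uM Luciferin-H EGE (at KM) in 50mM KPO4, compound preincubated 10 min at 37C, then NADPH regeneration for 60 min at 37C. Luciferin read by luminescence after detection reagent; normalized to 57uM ketoconazole as full inhibition.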

[17] = biological target: ATP-dependent 6-phosphofructokinase (Trypanosoma brucei brucei) (UniProt O15648); test: qHTS Assay to Find Inhibitors of T. brucei phosphofructokinase: hit validation (AID 492961; active = well fitted curve in the direction sought with a large enough effect; an effect the other way counts as inactive or inconclusive); conditions: T. brucei PFK, ADP-Glo luminescence; series mostly up to 24.3 µM
Summary of the method: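 Compounds titrated; %activity normalized to 0x and 1x enzyme controls, curve-fitted. Readout: ADP-Glo luminescence after 45 min room-temperature reaction of 1.25 nM PFK, 0.1 mM ATP, 0.5 mM F6P, pH 8.0.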

[18] = biological target: Ubiquitin carboxyl-terminal hydrolase 1 (Homo sapiens) (UniProt O94782); test: Inhibitors of USP1/UAF1: Pilot qHTS (AID 504865; active = well fitted curve in the direction sought with a large enough effect; an effect the other way counts as inactive or inconclusive;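 note: rhodamine fluorescence freed from ubiquitin-rhodamine substrate followed over time; top concentration of the series differs between compounds; % is set by controls: 0 for no effect and ±100 for the full control effect; nearly all actives have a fitted effect of over 35% in size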); conditions: purified USP1/UAF1, Ub-rhodamine cleavage fluorescence; series mostly up to 54.9 µM
Summary of the method: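 1nM USP1/UAF1 + cpd, 15 min RT; start w/ Ub-Rho 150nM final; kinetic FL 480/540 nm, 6 reads q60 s. Buffer 50mM HEPES pH 7.8, 0.5mM EDTA, 1mM TCEP, 0.01% Tween-20, 0.1 mg/ml BSA.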

[19] = qHTS profiling for inhibitors of Plasmodium falciparum proliferation (AID 504749; active = well fitted curve in the direction sought with a large enough effect; an effect the other way counts as inactive or inconclusive;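 note: 0% = DMSO vehicle and full inhibition = artemisinin control; nearly all actives have a fitted effect of over 60% in size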); conditions: P. falciparum in erythrocytes, SYBR Green DNA, 72 h, at 12.8 µM (top of the series)
Summary of the method: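 Readout was DNA-dye fluorescence from lysed cultures, ex 485/em 535 nm. Parasitized red cells had grown 72 h with compound; data scaled between 0.29 uM artemisinin and DMSO wells and corrected using vehicle-only plates.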

[20] = biological target: Cytochrome P450 3A4 (Homo sapiens) (UniProt P08684); test: qHTS Assay for Inhibitors and Substrates of Cytochrome P450 3A4 (AID 884; active = well fitted curve in the direction sought with a large enough effect; an effect the other way counts as inactive or inconclusive; note: potency is the fitted concentration of half-maximal effect; nearly all actives have a fitted effect of over 50% in size); conditions: recombinant CYP3A4, Luciferin-PPXE luminescence; series mostly up to 57.1 µM
Summary of the method: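 20 nM human CYP3A4 with 25 uM Luciferin-PPXE (at KM) in 200 mM KPO4, preincubated 10 min with compound; NADPH regeneration started a 60 min RT reaction. Luciferin detected by luminescence, normalized to 57 uM ketoconazole as full inhibition.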

[21] = at 7.69 µM (top of the series) unless noted
[22] = measured here: cell count channel max response
[23] = measured here: lipid channel max response

Cytochrome P450 3A4 (Homo sapiens), sequence (P08684 whole entry, looked up): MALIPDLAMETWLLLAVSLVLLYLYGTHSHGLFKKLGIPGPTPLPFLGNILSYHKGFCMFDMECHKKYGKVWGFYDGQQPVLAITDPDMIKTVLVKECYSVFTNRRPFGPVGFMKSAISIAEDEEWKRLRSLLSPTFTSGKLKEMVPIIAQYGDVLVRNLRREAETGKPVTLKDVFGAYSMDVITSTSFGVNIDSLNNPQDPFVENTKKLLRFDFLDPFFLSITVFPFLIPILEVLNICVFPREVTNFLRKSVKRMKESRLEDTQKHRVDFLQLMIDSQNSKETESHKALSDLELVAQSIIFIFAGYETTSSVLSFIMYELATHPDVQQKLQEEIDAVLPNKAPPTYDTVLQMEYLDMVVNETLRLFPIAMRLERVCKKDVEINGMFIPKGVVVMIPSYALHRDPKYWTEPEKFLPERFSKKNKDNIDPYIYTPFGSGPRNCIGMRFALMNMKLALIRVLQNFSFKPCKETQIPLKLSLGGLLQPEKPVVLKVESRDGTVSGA
Cytochrome P450 1A2 (Homo sapiens), sequence (P05177 whole entry, looked up): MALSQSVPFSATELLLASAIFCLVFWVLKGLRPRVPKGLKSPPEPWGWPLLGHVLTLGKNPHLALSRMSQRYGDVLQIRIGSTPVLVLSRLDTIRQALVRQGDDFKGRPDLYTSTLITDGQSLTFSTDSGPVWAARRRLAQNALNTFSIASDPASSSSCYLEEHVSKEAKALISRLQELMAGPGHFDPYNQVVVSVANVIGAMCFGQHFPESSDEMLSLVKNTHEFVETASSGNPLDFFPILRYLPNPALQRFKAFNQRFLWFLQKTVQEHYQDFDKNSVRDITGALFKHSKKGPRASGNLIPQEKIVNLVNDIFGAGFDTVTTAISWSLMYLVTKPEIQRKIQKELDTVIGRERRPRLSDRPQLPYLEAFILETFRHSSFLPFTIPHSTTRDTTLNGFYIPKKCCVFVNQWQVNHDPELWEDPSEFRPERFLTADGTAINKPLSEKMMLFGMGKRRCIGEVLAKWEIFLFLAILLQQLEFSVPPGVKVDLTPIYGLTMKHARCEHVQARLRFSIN
Lysosomal acid glucosylceramidase (Homo sapiens), sequence (P04062 whole entry, looked up): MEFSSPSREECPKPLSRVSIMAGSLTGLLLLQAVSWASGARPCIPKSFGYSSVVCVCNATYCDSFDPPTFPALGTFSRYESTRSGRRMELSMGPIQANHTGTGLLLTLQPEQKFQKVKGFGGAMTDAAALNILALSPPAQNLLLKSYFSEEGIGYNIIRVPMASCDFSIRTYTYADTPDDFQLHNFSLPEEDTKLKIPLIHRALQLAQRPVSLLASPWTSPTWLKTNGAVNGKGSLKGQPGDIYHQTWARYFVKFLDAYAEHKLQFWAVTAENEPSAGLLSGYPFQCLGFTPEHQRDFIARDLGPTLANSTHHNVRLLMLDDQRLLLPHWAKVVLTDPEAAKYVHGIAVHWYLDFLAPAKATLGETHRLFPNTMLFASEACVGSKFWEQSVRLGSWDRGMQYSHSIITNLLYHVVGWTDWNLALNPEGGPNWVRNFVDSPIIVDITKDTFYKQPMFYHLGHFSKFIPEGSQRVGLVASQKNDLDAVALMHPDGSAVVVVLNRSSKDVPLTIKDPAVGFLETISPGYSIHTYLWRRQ
Glucocorticoid receptor (Homo sapiens), sequence (P04150 whole entry, looked up, the tested form may be a part): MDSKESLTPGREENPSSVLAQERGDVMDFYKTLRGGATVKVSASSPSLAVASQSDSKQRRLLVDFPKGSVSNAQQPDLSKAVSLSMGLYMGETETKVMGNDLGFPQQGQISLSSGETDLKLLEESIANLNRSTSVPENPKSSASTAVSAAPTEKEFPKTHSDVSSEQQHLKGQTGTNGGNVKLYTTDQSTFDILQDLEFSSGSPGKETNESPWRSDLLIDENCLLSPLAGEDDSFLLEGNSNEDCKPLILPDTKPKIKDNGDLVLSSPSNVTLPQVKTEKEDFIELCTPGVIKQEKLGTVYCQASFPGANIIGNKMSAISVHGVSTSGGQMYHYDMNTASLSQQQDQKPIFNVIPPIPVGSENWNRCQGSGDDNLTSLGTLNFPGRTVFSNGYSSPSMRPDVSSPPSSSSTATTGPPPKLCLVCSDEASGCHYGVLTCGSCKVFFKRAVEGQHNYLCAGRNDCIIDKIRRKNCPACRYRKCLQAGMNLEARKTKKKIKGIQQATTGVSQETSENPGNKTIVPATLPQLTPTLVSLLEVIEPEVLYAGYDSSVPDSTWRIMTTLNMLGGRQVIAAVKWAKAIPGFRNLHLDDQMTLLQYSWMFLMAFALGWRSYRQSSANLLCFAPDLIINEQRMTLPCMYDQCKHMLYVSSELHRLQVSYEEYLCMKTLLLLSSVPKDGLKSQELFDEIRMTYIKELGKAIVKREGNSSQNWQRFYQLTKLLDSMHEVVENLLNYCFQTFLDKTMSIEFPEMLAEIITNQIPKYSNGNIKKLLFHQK
3',5'-cyclic-AMP phosphodiesterase 4B (Homo sapiens), sequence (Q07343 whole entry, looked up): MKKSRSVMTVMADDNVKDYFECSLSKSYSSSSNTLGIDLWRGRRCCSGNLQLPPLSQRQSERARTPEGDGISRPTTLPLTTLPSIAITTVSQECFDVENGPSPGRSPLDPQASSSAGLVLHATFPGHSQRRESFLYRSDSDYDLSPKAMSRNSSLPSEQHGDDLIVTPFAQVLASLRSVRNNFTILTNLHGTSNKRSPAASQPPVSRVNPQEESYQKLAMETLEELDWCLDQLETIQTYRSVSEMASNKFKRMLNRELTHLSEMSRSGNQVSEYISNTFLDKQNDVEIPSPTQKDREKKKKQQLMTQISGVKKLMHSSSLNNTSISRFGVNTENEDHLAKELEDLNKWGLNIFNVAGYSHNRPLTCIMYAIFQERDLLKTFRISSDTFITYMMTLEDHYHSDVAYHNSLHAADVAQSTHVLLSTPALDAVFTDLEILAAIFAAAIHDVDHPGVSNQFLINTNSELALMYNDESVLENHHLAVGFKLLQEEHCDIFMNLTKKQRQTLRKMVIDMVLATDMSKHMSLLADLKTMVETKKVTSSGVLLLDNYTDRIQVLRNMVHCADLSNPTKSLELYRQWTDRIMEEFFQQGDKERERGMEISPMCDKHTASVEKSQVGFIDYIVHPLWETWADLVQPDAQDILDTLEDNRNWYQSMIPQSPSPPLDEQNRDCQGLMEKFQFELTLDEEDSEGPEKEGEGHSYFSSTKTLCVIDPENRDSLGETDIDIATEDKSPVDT
Cytochrome P450 2D6 (Homo sapiens), sequence (P10635 whole entry, looked up): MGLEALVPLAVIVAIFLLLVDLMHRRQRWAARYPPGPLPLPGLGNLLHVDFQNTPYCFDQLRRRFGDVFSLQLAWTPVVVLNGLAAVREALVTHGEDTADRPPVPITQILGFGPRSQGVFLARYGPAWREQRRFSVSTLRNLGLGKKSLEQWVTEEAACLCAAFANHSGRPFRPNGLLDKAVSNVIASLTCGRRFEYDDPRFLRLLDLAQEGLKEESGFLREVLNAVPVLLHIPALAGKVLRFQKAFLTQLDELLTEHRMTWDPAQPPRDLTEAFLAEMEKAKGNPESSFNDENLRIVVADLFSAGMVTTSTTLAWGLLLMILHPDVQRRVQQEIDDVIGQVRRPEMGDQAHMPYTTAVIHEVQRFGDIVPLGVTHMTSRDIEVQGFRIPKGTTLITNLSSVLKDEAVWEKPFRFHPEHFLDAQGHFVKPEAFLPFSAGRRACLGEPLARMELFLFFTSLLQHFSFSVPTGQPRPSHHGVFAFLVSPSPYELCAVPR
Cytochrome P450 2C19 (Homo sapiens), sequence (P33261 whole entry, looked up): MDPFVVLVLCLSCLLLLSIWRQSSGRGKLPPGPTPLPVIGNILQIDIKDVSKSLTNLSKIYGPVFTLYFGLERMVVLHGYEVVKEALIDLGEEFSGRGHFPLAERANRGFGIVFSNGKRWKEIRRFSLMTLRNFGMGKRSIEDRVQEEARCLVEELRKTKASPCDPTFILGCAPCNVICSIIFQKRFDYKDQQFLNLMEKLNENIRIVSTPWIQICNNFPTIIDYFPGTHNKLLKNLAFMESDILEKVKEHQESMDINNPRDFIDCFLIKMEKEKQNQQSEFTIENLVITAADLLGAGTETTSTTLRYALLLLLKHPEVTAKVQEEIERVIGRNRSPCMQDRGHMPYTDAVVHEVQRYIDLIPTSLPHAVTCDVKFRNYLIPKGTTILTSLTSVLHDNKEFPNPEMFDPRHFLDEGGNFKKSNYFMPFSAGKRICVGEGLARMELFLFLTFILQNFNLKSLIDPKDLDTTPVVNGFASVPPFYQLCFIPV
ATP-dependent 6-phosphofructokinase (Trypanosoma brucei brucei), sequence (O15648 whole entry, looked up): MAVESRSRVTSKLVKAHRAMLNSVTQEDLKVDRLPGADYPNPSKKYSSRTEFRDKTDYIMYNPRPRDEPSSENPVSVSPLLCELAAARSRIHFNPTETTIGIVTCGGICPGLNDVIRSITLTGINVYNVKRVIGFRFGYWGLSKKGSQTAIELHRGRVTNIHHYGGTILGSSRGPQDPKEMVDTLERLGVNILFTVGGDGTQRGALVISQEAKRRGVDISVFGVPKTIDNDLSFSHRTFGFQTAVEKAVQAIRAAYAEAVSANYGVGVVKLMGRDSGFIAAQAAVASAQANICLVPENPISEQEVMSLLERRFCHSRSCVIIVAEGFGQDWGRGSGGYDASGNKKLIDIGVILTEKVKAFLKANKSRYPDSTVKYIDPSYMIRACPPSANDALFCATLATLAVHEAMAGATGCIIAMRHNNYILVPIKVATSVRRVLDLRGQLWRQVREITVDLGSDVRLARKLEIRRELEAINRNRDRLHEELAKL

COc1ccccc1CN1CC[C@@]2(CCCN(C(=O)c3ccco3)C2)C1
4.46%: max response [9, 22]
8.6%: max response [9, 23]
inactive: Potency [1] > 11.4 µM | activity change, negative = inhibition [2] -2.43% | activity change, negative = inhibition [3, 21] -21.8% | activity, negative = inhibition [4, 21] -8.66% | Potency [5] > 46 µM | Potency [6] | Potency [7] | activation [8] 6.4% | activity change, negative = inhibition ([9]; at 57.5 µM (top of the series)) 1.52%

COc1ccc(NC(=O)N2CCC3(CC2)CCN(C(=O)c2cc(C(F)(F)F)cc(C(F)(F)F)c2)CC3)cc1
-1.48%: max response [9, 23]
inactive: Potency [1] > 11.4 µM | activity change, negative = inhibition [2] -5.96% | activity, negative = inhibition [4, 21] -5.72% | Potency [5] > 46 µM | Potency [6] | Potency [10] | activity change, negative = inhibition ([9]; at 57.5 µM (top of the series)) -8%
3.79%: max response [9, 22]

O=C(c1ccncc1)N1CCC[C@@]2(CCN(c3cccc(-c4ccccc4)c3)C2)C1
8.47%: max response [9, 22]
inactive: Potency [1] > 11.4 µM | activity change, negative = inhibition [2] -13.8% | activity change, negative = inhibition [3, 21] -1.5% | activity, negative = inhibition [4, 21] -6.3% | Potency [5] > 46 µM | Potency [10] | activity change, negative = inhibition ([9]; at 57.5 µM (top of the series)) 1.7%
13%: max response [9, 23]

COc1ccccc1CNc1ncncc1-c1ccc(N(C)C)cc1
inactive: Potency [1] > 11.4 µM | activity change, negative = inhibition [2] -14.4% | activity change, negative = inhibition [3, 21] -2.91% | activity, negative = inhibition [4, 21] -7.61% | Potency [11] > 46 µM | Potency [5] > 46 µM | Potency [12] | outcome [13] | activity change, negative = inhibition ([9]; at 57.5 µM (top of the series)) 7.79%
-12.6%: max response [9, 22]
-7.14%: max response [9, 23]

CC[C@@]12CCCN3CCc4c(n(c5ccccc45)C(=O)C1)[C@H]32
inactive: Potency [1] > 11.4 µM | activity change, negative = inhibition [14] -9.8% [at 2.29 µM] | activity change, negative = inhibition ([3]; at 7.69 µM (top of the series)) -5.89% | activity change, negative = inhibition ([3]; at 17.2 µM (top of the series)) -3.8% | activity, negative = inhibition ([4]; at 7.69 µM (top of the series)) 8.55% | activity, negative = inhibition ([4]; at 17.2 µM (top of the series)) 14.6% | Potency [6] | Potency [10] | Potency [7] | activity change, negative = inhibition ([9]; at 25.7 µM (top of the series)) -0.21% | outcome [17] | Potency [18] | activity, negative = inhibition ([19]; parasite line A) 14.8% | activity, negative = inhibition ([19]; parasite line B) -2.22%
-16.7%: max response [9, 22]
-14%: max response [9, 23]
active: Potency [14] 10 µM | Potency [15] 20 nM and 63.1 nM and 251 nM | Potency [16] 7.94 µM

c1ccc(Nc2ncnc3ccc(-c4ccc5c(c4)OCO5)cc23)cc1
-7.25%: max response [9, 23]
-12.2%: max response [9, 22]
inactive: Potency [1] > 11.4 µM | activity, negative = inhibition [4, 21] 8.5% | Potency [11] > 46 µM | Potency [5] > 46 µM | Potency [6] | Potency [7] | Potency [12] | outcome [13] | activity change, negative = inhibition ([9]; at 57.5 µM (top of the series)) 5.31%
active: Potency [14] 0.251 µM | Potency [20] 2.51 µM | Potency [15] 126 nM

O=c1c(CCc2ccccc2)nc2cnc(N3CCOCC3)nc2n1C[C@H]1CCCO1
-6.55%: max response [9, 23]
inactive: Potency [1] > 11.4 µM | activity change, negative = inhibition [2] -13.7% | activity change, negative = inhibition [3, 21] -4.34% | activity, negative = inhibition [4, 21] -10.8% | Potency [11] > 9.22 µM | Potency [5] > 46 µM | Potency [6] | Potency [10] | activity change, negative = inhibition ([9]; at 57.5 µM (top of the series)) -15.5%
-5.26%: max response [9, 22]
